Hits are enriched below; roughly 11% of the tested compounds scored in any of these assays.
PNC assembly inh = High Content Assay for Compounds that inhibit the Assembly of the Perinucleolar Compartment; PC3M PTB-GFP, PNC prevalence imaging, 16 h; hits give low values; 3.1% of 140,000 active; activity change (PNC), negative = inhibition, % at 10 µM;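 active = readout at or below -70, meaning at least 70% loss of cells showing the perinucleolar compartment, a nuclear body marking cancer cells; inconclusive = readout between -30 and a set limit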;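 note: plate controls were DMSO wells for no effect and camptothecin positive control wells for full effect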
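PC3M cells stably expressing PTB-GFP, 750–1000 cells/well, treated 16 h at 37 °C with compound (23 nl of library stock), in duplicate. After paraformaldehyde fixation and Hoechst stain, imaged at 20x; PNC prevalence scored by image analysis.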
ALDH1A1 block = qHTS Assay for Inhibitors of Aldehyde Dehydrogenase 1 (ALDH1A1). Aldehyde dehydrogenase 1A1 (Homo sapiens), P00352. Purified ALDH1A1, NADH fluorescence, propionaldehyde substrate. Potency, µM (top dose mostly 75.3 µM), for the others: at the highest dose activity, negative = inhibition, usual class: inhibitors. 7.3% of 220,000 active. AID 1030, 2008;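 note: potency is the fitted concentration of half-maximal effect; plate controls were no enzyme wells and a reference inhibitor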
Target sequence (P00352 whole entry, looked up): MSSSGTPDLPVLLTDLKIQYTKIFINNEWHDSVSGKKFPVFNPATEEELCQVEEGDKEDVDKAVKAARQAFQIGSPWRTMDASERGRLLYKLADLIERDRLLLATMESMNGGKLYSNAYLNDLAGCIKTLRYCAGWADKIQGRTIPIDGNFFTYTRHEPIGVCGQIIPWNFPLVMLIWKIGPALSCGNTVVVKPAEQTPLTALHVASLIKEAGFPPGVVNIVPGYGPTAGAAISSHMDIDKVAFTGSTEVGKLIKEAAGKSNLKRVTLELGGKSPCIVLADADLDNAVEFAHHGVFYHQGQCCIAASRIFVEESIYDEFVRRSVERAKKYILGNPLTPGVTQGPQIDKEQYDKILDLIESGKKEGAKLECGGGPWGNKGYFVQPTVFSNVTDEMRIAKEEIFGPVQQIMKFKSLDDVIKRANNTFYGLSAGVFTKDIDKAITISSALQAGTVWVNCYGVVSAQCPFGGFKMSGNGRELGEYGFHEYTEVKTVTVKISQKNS
HPGD block = qHTS Assay for Inhibitors of HPGD (15-Hydroxyprostaglandin Dehydrogenase). purified HPGD, NADH fluorescence kinetic, PGE2 substrate. Potency, µM, for inactives: at the top dose activity change, negative = inhibition, hits mostly inhibitors. 15-hydroxyprostaglandin dehydrogenase [NAD(+)] (Homo sapiens), P15428. 4.3% of 150,000 active; note: potency is the fitted concentration of half-maximal effect
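20 nM HPGD preincubated 15 min at room temperature with compound in 50 mM Tris-HCl pH 8, 0.01% Tween 20. Started with 1 mM NAD+ and 30 uM prostaglandin E2; NADH fluorescence (360/450 nm) read 5 times over 30-s intervals, last minus first.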
An asterisk follows results filed as active; u = inconclusive; x = not tested or not shown; [ ] = another dose, or the depositor's remark. Unless noted, calls come from the whole dose curve; as a rule, active = well fitted inhibition curve with a large enough effect (not every such curve was filed as active); inconclusive = small, poorly fitted or top-dose-only effect, or another doubt; inactive = no such curve, though single readings can be large or run the other way. Unless noted, % is set by controls: 0 for no effect and ±100 for the full control effect.

SMILES	PNC assembly inh	ALDH1A1 block	HPGD block
Cc1cc(NC(=O)CSc2nc3c(cc2C#N)CCCC3)no1	1.5	u	u
c1cncc(-c2nn3cnnc3s2)c1	31.0	10.8%	1.0%
COc1ccc(NC(=O)N2CC[C@@]3(CCCN(C(=O)c4csnn4)C3)C2)cc1	x	u	-1.3%
Cc1cc(Cl)ccc1OCC(=O)Nc1nc(N)nc(N)n1	x	14.8%[13.5 µM]	-7.5%
COc1ccc(-c2nc3ccccc3c(C(=O)Nc3ccc(S(=O)(=O)Nc4cc(C)on4)cc3)c2C)cc1	20.2	-3.7%	-21.7%
S=c1[nH]nc(COc2ccc(Cl)cc2)n1C1CCCCC1	280.9	u	14.1µM*
O=C(O)CCC(=O)NNc1ccccc1[N+](=O)[O-]	27.4	1.3%	-11.4%
CC(C)C[C@@H](CC(=O)N[C@@H](CCCN)CC(=O)N[C@@H]1CCNC[C@H]1C(=O)N[C@H](CC(=O)N[C@@H](CCC(=O)O)CC(=O)O)Cc1ccccc1)NC(=O)[C@@H]1CCCC[C@H]1N	x	-12.1%	-2.6%
COC(=O)c1c(NC(=O)CN2CCC3(O)CCCCC3C2c2ccc(F)cc2)sc(C)c1C (configuration not stated)	-17.1	25.1µM*	-21.0%
CNCC(=O)Nc1ccc(Cl)c(C(F)(F)F)c1	x	3.1%	x
O/N=C/c1cc(Br)cs1	x	-0.7%	x
C[N+](C)([O-])CCC=C1c2ccccc2CCc2ccccc21	x	7.2%[13.5 µM]	-1.4%
CCOC(=O)CNc1cccc(C(F)(F)F)c1	x	-7.2%	x
CC1C(c2ccccc2)N(C)C(c2ccccc2)CC1(O)c1ccccc1 (configuration not stated)	u	2.3%	-20.2%
Cc1cc(C(=O)NCCC2=CCCCC2)ccc1[N+](=O)[O-]	x	25.1µM*	x
CC1=[N+]([O-])C(C)(C)C(c2ccc(Br)cc2)=[N+]1[O-]	u	-3.5%	-6.1%
Cc1nn(-c2ccccc2)c(Cl)c1C(=O)Nc1c(C)n(C)n(-c2ccccc2)c1=O	-19.2	u	-22.9%
CCOC(=O)c1c(-c2ccc(C)o2)csc1NC(=O)CSc1nncs1	u	11.2µM*	20µM*
CCc1ccc(NC(=O)c2ccc(OC)c([N+](=O)[O-])c2)cc1	-3.7	11.2µM*	-19.4%
O=c1c2ccccc2nc2n1CC/C2=C\c1ccccc1[N+](=O)[O-]	45.7	9.9%	-11.2%
COc1ccc(-n2c(C)cc(C(=O)NC3CCCCC3)c2C)cc1	51.8	7.94µM*	1.12µM*
CCC(C)(C)NC(=O)C(c1cccnc1)N(C(=O)c1csnn1)c1ccccc1 (configuration not stated)	x	4.3%	x
COc1ccc(-n2cc(-c3ccccc3)nc2SC)cc1	-84.9*	11.0%	-19.7%
N#Cc1ccccc1S(=O)c1ccccc1C(=O)Nc1ccccc1 (configuration not stated)	x	7.1%	x
c1ccc(-c2n[nH]c3c2CCC3)cc1	3.1	8.9%	-13.2%
SMILES	PNC assembly inh	ALDH1A1 block	HPGD block
C[C@@H]1/C=C\CC(=O)OC[C@H]2O[C@@H](C=C[C@@H]2O)[C@H](C)/C=C\CC(=O)OC1	x	-3.8%[13.5 µM]	x
CC(/C=C/c1ccco1)=N\NC(=O)COc1ccc(C)c(C)c1	x	3.55µM*	x
CCCNc1cc(C)oc(=O)c1C(=O)CC	x	4.5%	x
Cc1[nH]nc(SCC(=O)N2CCC(C)CC2)c1[N+](=O)[O-]	42.9	10µM*	6.31µM*
CNC(=O)c1ccc(CNC(=O)OCc2ccccc2)cc1	x	6.3%	x
CC(/C=C/C=C/c1ccccc1)=N/NC(=O)CNc1ccccc1C	6.2	7.3%	0.9%
O=C(CSc1ccc(Cl)cc1)c1ccco1	-12.5	12.6µM*	25.1µM*
COc1cc(C2NC(C(=O)O)Cc3c2[nH]c2ccccc32)cc(OC)c1OC (configuration not stated)	u	u	-1.9%
CC(C)(C)c1cnnn1-c1cccc([N+](=O)[O-])c1	x	3.6%	x
CCOC(=O)CCCCC(=O)c1[nH]c(=O)[nH]c1CSc1nc(C)cc(C)n1	u	-2.5%	-6.2%
COc1ccc(Nc2nnc(SCc3cc(=O)n4ccsc4n3)s2)cc1	u	14.1µM*	31.6µM*
CCCCn1c(N)c(N(CC)C(=O)CSc2nnnn2-c2cc(C)ccc2C)c(=O)[nH]c1=O	x	11.2µM*	x
NC(=O)C(=O)N/N=C/c1c(F)c(F)c(F)c(F)c1F	x	-0.8%	x
COc1ccc(NC(=O)c2cccc(OS(=O)(=O)N(C)C)c2)cc1	x	3.98µM*	x
Nc1c(C(=O)c2ccccc2)sc2snc(SCC(=O)c3ccccc3)c12	-26.5	10µM*	-28.9%
CCOC(=O)c1ccc(N=C2NC(=O)CS2)cc1	u	u	12.6µM*
Cc1ccc(/C=N/n2c(COc3ccccc3)n[nH]c2=S)s1	61.2	u	2.24µM*
Cc1ccc(S(=O)(=O)N2CCC(C(=O)NNC(=O)c3cccnc3)CC2)cc1	x	4.3%	x
COc1ccc(C(=O)COC(=O)c2ccc(NC(C)=O)cc2)cc1[N+](=O)[O-]	46.1	u	u
CCn1ncc(CNC(=O)C2(C)CC2(Cl)Cl)c1C (configuration not stated)	u	-1.2%	11.2µM*
O=C1CC(N2CCC(O)CC2)C(=O)N1c1ccc(Br)cc1 (configuration not stated)	10.8	22.4µM*	-9.1%
CC(=O)c1c(C)[nH]c(C(=O)OCC(=O)Nc2ccc(Cl)cc2[N+](=O)[O-])c1C	-2.9	6.2%	0.7%
O=C1CSc2nc3ccccc3n21	44.9	u	u
O=C(NC1CCc2ccccc21)C1CCN(S(=O)(=O)c2ccc(Cl)cc2)CC1 (configuration not stated)	-2.7	6.6%	-19.8%
CCOC(=O)c1c(NC(=O)C2CCCO2)sc(C(N)=O)c1C (configuration not stated)	13.8	u	-10.2%
O=C1OCCC1Sc1nnc(-c2ccccc2Cl)n1Cc1ccccc1 (configuration not stated)	u	0.3%	-2.2%
N#Cc1ccccc1Oc1ccccc1C=O	x	-9.5%	x
CN1c2ccccc2C(C)(C)C12C=Nc1c(ccc3ccccc13)O2 (configuration not stated)	-20.9	-13.5%	-13.0%
CC(C)c1ccc(N(C(=O)c2csnn2)C(C(=O)NC(C)(C)C)c2cccnc2)cc1 (configuration not stated)	x	0.708µM*	x
CCOC(=O)c1oc2ccc(Cl)cc2c1NC(C)=O	x	-2.3%	x
